Consider five compounds from PubChem BioAssay AID588664 (The Scripps Research Institute Molecular Screening Center, 2011).

Usually inhibition stands for the relative decrease from the control value, in per cent.

Each structure is given as a SMILES string. Among all 360,000 compounds or so, about 1,400 (0.39%) were called active. Shown is part of a subset that was picked to be rich in actives. Unmarked numbers belong to inactive results. Rule as the data show it: active = inhibition above about 5% (passing the limit was not always enough); inactive = the rest.

The target in this test is Tyrosine-protein kinase ABL1 (Homo sapiens) + Ras and Rab interactor 1 (Homo sapiens) (UniProt P00519+Q13671). The test is described as follows: inhibitors of Rin1-Abl protein binding, primary screen, biochemical, TR-FRET (AID 588664). Conditions: at 7.35 µM, hits give high values. (In general: Time-resolved FRET reads energy transfer from a long-lived donor to a nearby acceptor.)
Sequence of Tyrosine-protein kinase ABL1 (Homo sapiens) + Ras and Rab interactor 1 (Homo sapiens) (P00519 whole entry, looked up): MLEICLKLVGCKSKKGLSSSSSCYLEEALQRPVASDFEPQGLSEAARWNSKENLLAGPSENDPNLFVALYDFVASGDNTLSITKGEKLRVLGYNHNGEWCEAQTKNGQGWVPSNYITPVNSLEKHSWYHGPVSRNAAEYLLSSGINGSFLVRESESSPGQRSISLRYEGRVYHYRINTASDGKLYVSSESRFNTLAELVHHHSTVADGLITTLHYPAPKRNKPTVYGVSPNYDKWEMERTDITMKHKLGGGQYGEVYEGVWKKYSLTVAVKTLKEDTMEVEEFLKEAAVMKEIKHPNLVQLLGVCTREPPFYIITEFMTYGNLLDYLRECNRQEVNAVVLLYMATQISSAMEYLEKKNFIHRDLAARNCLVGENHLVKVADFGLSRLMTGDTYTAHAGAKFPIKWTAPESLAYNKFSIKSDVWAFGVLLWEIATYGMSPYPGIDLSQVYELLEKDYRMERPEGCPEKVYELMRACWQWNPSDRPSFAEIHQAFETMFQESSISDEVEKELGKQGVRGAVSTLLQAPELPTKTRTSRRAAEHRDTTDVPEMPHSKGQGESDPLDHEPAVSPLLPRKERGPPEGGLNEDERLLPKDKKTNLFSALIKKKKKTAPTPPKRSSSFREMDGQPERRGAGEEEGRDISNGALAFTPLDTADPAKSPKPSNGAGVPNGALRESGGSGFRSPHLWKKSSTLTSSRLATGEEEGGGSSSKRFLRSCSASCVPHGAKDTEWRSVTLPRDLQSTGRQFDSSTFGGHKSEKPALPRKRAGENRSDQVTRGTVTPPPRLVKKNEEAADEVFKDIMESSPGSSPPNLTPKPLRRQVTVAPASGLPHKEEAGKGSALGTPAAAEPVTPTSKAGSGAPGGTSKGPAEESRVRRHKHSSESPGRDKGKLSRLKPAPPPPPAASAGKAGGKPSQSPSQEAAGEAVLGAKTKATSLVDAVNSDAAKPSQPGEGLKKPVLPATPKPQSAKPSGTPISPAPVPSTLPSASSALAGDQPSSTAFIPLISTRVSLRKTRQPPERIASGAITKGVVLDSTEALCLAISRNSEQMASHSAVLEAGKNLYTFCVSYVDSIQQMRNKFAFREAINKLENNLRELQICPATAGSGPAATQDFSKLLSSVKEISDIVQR
Sequence of Tyrosine-protein kinase ABL1 (Homo sapiens) + Ras and Rab interactor 1 (Homo sapiens) (Q13671 whole entry, looked up): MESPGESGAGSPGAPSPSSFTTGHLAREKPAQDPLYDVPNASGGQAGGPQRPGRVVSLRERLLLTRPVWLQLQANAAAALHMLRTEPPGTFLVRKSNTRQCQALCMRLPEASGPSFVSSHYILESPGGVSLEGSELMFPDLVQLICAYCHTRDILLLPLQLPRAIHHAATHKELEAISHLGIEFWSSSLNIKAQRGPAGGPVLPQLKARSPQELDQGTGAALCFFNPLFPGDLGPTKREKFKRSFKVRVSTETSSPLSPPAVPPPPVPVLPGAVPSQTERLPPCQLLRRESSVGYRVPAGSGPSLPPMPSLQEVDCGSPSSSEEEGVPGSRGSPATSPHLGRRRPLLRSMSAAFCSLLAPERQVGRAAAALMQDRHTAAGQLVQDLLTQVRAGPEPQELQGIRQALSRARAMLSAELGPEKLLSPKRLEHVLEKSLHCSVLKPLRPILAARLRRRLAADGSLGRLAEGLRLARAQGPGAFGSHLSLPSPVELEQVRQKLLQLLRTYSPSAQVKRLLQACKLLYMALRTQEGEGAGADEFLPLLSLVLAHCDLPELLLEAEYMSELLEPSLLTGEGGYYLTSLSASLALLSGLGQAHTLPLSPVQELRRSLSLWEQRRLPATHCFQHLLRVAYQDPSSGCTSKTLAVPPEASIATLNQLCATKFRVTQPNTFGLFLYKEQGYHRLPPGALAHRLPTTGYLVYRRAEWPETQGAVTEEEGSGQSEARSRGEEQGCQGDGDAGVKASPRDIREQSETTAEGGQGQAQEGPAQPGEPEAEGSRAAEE
In the case of `COc1ccc2[nH]c3c(c2c1)CCN[C@H]3C`, the inhibition is -0.17%. Then `CSCCC(c1nnnn1C(C)(C)C)N1CCC(n2c(=O)[nH]c3ccccc32)CC1` (stereo not given), with 19.1% (active).

In the case of `CCc1nnc(NS(=O)(=O)c2ccc(N=Cc3c(O)n(-c4ccccc4)c(=O)[nH]c3=O)cc2)s1`, the inhibition is 4.11%. In the case of `COc1ccc(-n2nnnc2C(c2cccc3ccccc23)N2CCC(n3c(=O)[nH]c4ccccc43)CC2)cc1` (stereo not given) it was 0.78%; in that of `O=c1[nH]c2ccccc2n1C1CCN(C(c2ccccc2)c2nnnn2Cc2ccccc2)CC1` (stereo not given), -0.41%.
